The panel holds about 79,000 compounds, 15% with a hit somewhere; the sample as a whole holds those more often. Active and inactive are the calls of the source. No stated cut-off is given here; in the data, active means growth inhibition above about 70%; inactive means the rest.
Assays:
[1] = NCI Yeast Anticancer Drug Screen. Data for the rad50 strain (AID 155);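 further: 0% = growth of vehicle-only cultures of the same strain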; conditions: S. cerevisiae rad50 strain growth inhibition; at 50.0 µM; hits give high values
How it was run: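 Inhibition values express reduced yeast growth in compound-treated cultures relative to vehicle-treated controls.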

[2] = NCI Yeast Anticancer Drug Screen. Data for the mec2-1 strain (AID 157); conditions: S. cerevisiae mec2-1 strain, at 50.0 µM, hits give high values
How it was run: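 Readout is yeast growth inhibition, normalised to vehicle-treated controls, in the mec2-1 strain exposed to compound.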

[3] = NCI Yeast Anticancer Drug Screen. Data for the sgs1 mgt1 strain (AID 161);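 further: 0% = growth of cultures given vehicle only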; conditions: S. cerevisiae sgs1 mgt1 strain, at 50.0 µM, hits give high values
How it was run: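 Compounds are added to genetically altered yeast, and growth is compared with cultures given vehicle alone to give percent inhibition.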

[4] = NCI Yeast Anticancer Drug Screen. Data for the cln2 rad14 strain (AID 165);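 further: 0% = growth equal to vehicle treated cultures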; conditions: S. cerevisiae cln2 rad14 strain, at 50.0 µM, hits give high values
How it was run: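 Relative to vehicle controls, growth inhibition of compound-treated cln2 rad14 yeast was recorded.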

[5] = NCI Yeast Anticancer Drug Screen. Data for the bub3 strain (AID 167); conditions: S. cerevisiae bub3 mutant strain, at 50.0 µM, hits give high values
How it was run: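 Steps: expose the mutant yeast strain to compound; grow alongside vehicle-treated cultures; measure growth; express inhibition against the vehicle cultures.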

[6] = NCI Yeast Anticancer Drug Screen. Data for the mlh1 rad18 strain (AID 175); conditions: S. cerevisiae mlh1 rad18 strain growth inhibition; at 50.0 µM; hits give high values
How it was run: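 Test agents were incubated with a yeast strain of defined genotype (DNA damage repair defect). Inhibition of growth was derived by comparison with vehicle-exposed cultures.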

Measured: growth inhibition

CC1=CC2=C(C(N)=O)C(=O)OC2(C)C(c2ccccc2)C1 (configuration not stated)
inactive: [1] -19.9% | [2] -6.75% | [3] 4.65% | [4] 7% | [5] 1.85% | [6] 5.7%

CN(NC(=O)CCCl)C1=NCCN1
inactive: [1] 5.15% | [2] -4.6% | [3] -3.95% | [4] -11% | [5] 8.1% | [6] 16.7%

CCOC(=O)C(CC)C1=CCCCC1 (configuration not stated)
inactive: [1] -21% | [2] -48.7% | [3] -11.2% | [4] 12.3% | [5] -11.2% | [6] -8.55%

O=c1/c(=C/c2ccccc2[N+](=O)[O-])sc2nnc(-c3cccnc3)n12
inactive: [1] 11.7% | [2] 6.45% | [3] 12.8% | [4] 21.1% | [5] 11.8% | [6] 1.4%

NC(=O)CC(NC(=O)C(F)(F)F)C(=O)O (configuration not stated)
inactive: [1] -15.3% | [2] -22.9% | [3] -13.4% | [4] -6.85% | [5] -14.2% | [6] -24.2%

COC(=O)c1ccc(/C=C/c2cc(O)ccc2O)cc1
active: [6] 75%
inactive: [1] 16.5% | [2] 25.8% | [3] 56.6% | [4] 44.5% | [5] 52.5%

O=C1C=C2CCCCCCCC(C1)C2 (configuration not stated)
inactive: [1] 11.8% | [2] 1.1% | [3] 2.25% | [4] -1.75% | [5] -1.15% | [6] 3.2%

Cc1ccsc1/C=N/NC(N)=S
inactive: [1] 30% | [2] -7% | [3] 32.5% | [4] 5.55% | [5] 9.2% | [6] 28.7%

Cc1cc(C)cc(O)c1
inactive: [1] -9.4% | [2] -12.8% | [3] -42% | [4] -13.2% | [5] -14.8% | [6] -1.7%

O=C(Nc1ccc(F)c([N+](=O)[O-])c1)Nc1cc(C(F)(F)F)ccc1Cl
inactive: [1] 9.4% | [2] 1% | [3] 0.55% | [4] -0.4% | [5] -4.65% | [6] 24.2%

CCN(CC)CCc1c2c(nc3ccccc13)C(=O)c1cccnc1C2=O
active: [1] 84.3% | [3] 84% | [4] 74.4% | [5] 79.2%
inactive: [2] 66.3% | [6] -21.5%

c1ccc(-c2cccc(-c3cccc(-c4ccccc4)c3)c2)cc1
inactive: [1] 18.1% | [2] 0.6% | [3] 7.5% | [4] -47.9% | [5] 16.8% | [6] -6.65%

O=C1CCCC1CC(CN1CCOCC1)Sc1nnnn1-c1ccccc1 (configuration not stated)
inactive: [1] 6.55% | [2] -3.5% | [3] 17.1% | [4] -16.6% | [5] 25.2% | [6] -45.8%

Nc1c(-c2nc3ccccc3s2)[n+]([O-])c2ccccc2[n+]1[O-]
inactive: [1] 7.45% | [2] 20.6% | [3] 19% | [4] 29.6% | [5] -57.8% | [6] 15.9%

CNC(=O)Nc1ccccc1
inactive: [1] 27.4% | [2] -0.55% | [3] -12.1% | [4] 16.9% | [5] -21.9% | [6] 7.6%

CCOC(=O)N(C)C(=C(F)F)C(F)(F)F
inactive: [1] 9.1% | [2] -0.1% | [3] 10.8% | [4] 33.6% | [5] 12.4% | [6] -26.1%

C/C(=N\N=Nc1ccc(N(C)C)cc1)c1ccccc1
inactive: [1] 1.6% | [2] -3.3% | [3] -5.25% | [4] 15.9% | [5] 29.2% | [6] 9.1%

O=C(Nc1ccc(S(=O)(=O)N2CCCCC2)cc1)OC(c1ccccc1)c1ccccc1
inactive: [1] 38.3% | [2] -6.6% | [3] 27.4% | [4] 15.9% | [5] -11.7% | [6] 6.05%

O=C(NNC(=O)c1ccc(Cl)cc1Cl)c1ccc2ccccc2c1
inactive: [1] 9.4% | [2] -42% | [3] -14.4% | [4] 6% | [5] -0.1% | [6] -0.55%

O=C(Cn1cc(I)c(C(=O)NCC(O)CO)n1)NCC(O)CO (configuration not stated)
inactive: [1] -2.2% | [2] -8.7% | [3] -8.4% | [4] 26.9% | [5] -5.9% | [6] -9.25%

CCOc1ccc2nc(NC(=O)C(=O)C3C(=O)C(CC4C(=O)c5ccccc5C4=O)C(=O)CC3(C)C)sc2c1 (configuration not stated)
inactive: [1] 31.4% | [2] -1.1% | [3] 14.3% | [4] -29.8% | [5] -29.4% | [6] 8.9%

O=C(Nc1ccc(Cl)cc1)/C(Cc1cccc[n+]1[O-])=N\Nc1ccc([N+](=O)[O-])cc1[N+](=O)[O-]
inactive: [1] -19.4% | [2] -17% | [3] -6.2% | [4] -7.15% | [5] -26.6% | [6] -20.2%

CCCc1c(O)cccc1O
inactive: [1] 13.8% | [2] 6.55% | [3] 16.9% | [4] 0.9% | [5] -5.55% | [6] 11%

CC(C)c1ccccc1OC(=O)c1cccc(Br)c1
inactive: [1] -19% | [2] -1.95% | [3] 0.35% | [4] -23.1% | [5] 13.9% | [6] 1.5%

CC(=O)OC/C=C1/CC[C@H]2[C@@H]3CCC4=CC(=O)CC[C@]4(C)[C@H]3[C@@H](O)C[C@]12C
inactive: [1] 26.4% | [2] -4.25% | [3] 8.65% | [4] -31.4% | [5] 13.4% | [6] 26.9%

COc1ccc2c(c1)OC[C@@H]1c3cc(NC(=O)c4ccccc4)c(OC)cc3N(S(=O)(=O)c3ccccc3)[C@H]21
inactive: [1] -22.8% | [2] -6.4% | [3] -18.1% | [4] -3.3% | [5] 2.25% | [6] -2.25%

CC(=O)N/N=C/c1cccc([N+](=O)[O-])c1
inactive: [1] -6.25% | [2] 5.15% | [3] -4.55% | [4] -35.8% | [5] -19.9% | [6] -7.9%

O=C(Nc1ccc2c(c1)C(O)c1ccccc1-2)C(F)(F)F (configuration not stated)
inactive: [1] 11.4% | [2] -4.3% | [3] 18.9% | [4] 8.35% | [5] 6.85% | [6] 16.1%

CC1=Nc2ccccc2NC(C)(C)C1
inactive: [1] 30.1% | [2] 23.4% | [3] 29.5% | [4] 13.9% | [5] 15.2% | [6] 20.4%

NS(=O)(=O)c1ccc(N=C2C(=O)Nc3ccccc32)cc1
inactive: [1] 1.05% | [2] -6.1% | [3] -14.6% | [4] 17.6% | [5] -23.8% | [6] 4.95%

Nc1ccc([N+](=O)[O-])c(C(=O)O)c1
inactive: [1] -10.2% | [2] -26.9% | [3] -15% | [4] 15.9% | [5] -15.1% | [6] -6.9%

C/C(=N/NC(=O)c1ccncc1)C(F)(F)F
inactive: [1] -29.8% | [2] 5.75% | [3] -25.9% | [4] -6.85% | [5] 14% | [6] 7.85%

O=C1CCCc2[nH]c(=O)ccc21
inactive: [1] 13% | [2] -3.1% | [3] 0% | [4] -7.95% | [5] 0.3% | [6] 9.9%

CC(C)(Br)C(=O)N1CCN(C(c2ccccc2)c2ccccc2)CC1
inactive: [1] 3.15% | [2] 8.2% | [3] 2.3% | [4] -0.15% | [5] -0.3% | [6] 14.7%

COc1cc2c(cc1C(C)c1ccc(OCc3ccccc3)cc1)OCO2 (configuration not stated)
inactive: [1] -1.3% | [2] -1.1% | [3] -8.6% | [4] -13.1% | [5] 0% | [6] 9.65%

Cc1c2c(=O)oc3ccc(Cl)cc3c2nn1-c1ccccc1
inactive: [1] -13.9% | [2] -9.4% | [3] -11.8% | [4] -7.8% | [5] -25.7% | [6] -9.65%

O=C(c1ccccc1)c1cnc2ccccn12
inactive: [1] -2.35% | [2] -2.35% | [3] -3.15% | [4] -15.9% | [5] 5.8% | [6] -8.05%

O=C(Nc1nccs1)Nc1ccc(Cl)cc1[N+](=O)[O-]
inactive: [1] 0.1% | [2] 33.6% | [3] 34.6% | [4] -6.95% | [5] 24.8% | [6] 34.4%

NC(=Nc1ccc([N+](=O)[O-])cc1)c1ccccc1
inactive: [1] 6.95% | [2] 1.6% | [3] -4.05% | [4] -11.9% | [5] 8.3% | [6] 9.65%

Cc1nc[nH]c(=O)c1N
inactive: [1] 0.55% | [2] -1.75% | [3] 9.2% | [4] 0.9% | [5] 7.75% | [6] -4.85%

CN(C)CCCN1N=Nc2cccc3cccc1c23
inactive: [1] 1.75% | [2] 8.25% | [3] -14.3% | [4] 11.7% | [5] 15.2% | [6] 20.1%

Cn1nnn2c(-c3ccccc3)nnc12
inactive: [1] 15.4% | [2] -2.45% | [3] -5.45% | [4] -10.8% | [5] 0.8% | [6] -5.3%

Reference: PubChem BioAssay (NCI)
